The record followed here is PMC5540273 (PLoS ONE, 2017).

Test systems include TYRO3; ULK1; ULK2; ULK3; VRK2; WEE1; WEE2; WNK1; WNK2; WNK3; WNK4.
What all share (settings): concentration: 1 μM,replicates: in singlicate; n = 1
Experiment [1] deals with TYK2(JH2domain-pseudokinase).
The subject of another experiment is T1, VEGFR2.
T1 construct: gene KDR

The test system of the next experiment is T2, VPS34.
T2 construct: gene PIK3C3

The next experiment deals with T3, YANK1.
T3 construct: gene STK32A

Another experiment has as its system T4, YANK2.
T4 construct: gene STK32B

The subject of another experiment is T5, YANK3.
T5 construct: gene STK32C

For a further experiment, the system named is T6, YES.
T6 construct: gene YES1

A further experiment concerns T7, YSK1.
T7 construct: gene STK25

For a further experiment, the system named is T8, YSK4.
T8 construct: gene MAP3K19

Structures are written as SMILES.
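Note: KINOMEscan kinase panel screen.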

Regarding `COc1cc2nccc(Nc3ccc(Oc4ccccc4)cc3)c2cc1OC.Cl` [GI261656], the “%Inh” value in experiment [1] was found to be 12%; with TYRO3, 0%; with ULK1, 0%; with ULK2, 0%; with ULK3, 0%; in the experiment on VEGFR2, 23%. Further, the “%Inh” value is reported as 10% in the experiment with VPS34; 5% with VRK2; 0% in the experiment with WEE1; 0% in the experiment on WEE2; 0% in the experiment on WNK1; 0% in the experiment on WNK2. The “%Inh” value with WNK3 came to 42%; in the experiment with WNK4, 28%; in the experiment with YANK1, 7%; in the experiment with YANK2, 0%; in the experiment on YANK3, 0%; with YES, 79%. For the same molecule, the “%Inh” value in the experiment with YSK1 and with YSK4 was 0% each time.
`Cn1ccc2ncnc(Oc3ccc(NC(=O)Nc4cnn(C(C)(C)C)c4)c(Cl)c3)c21`: the “%Inh” value was found to be 3% in experiment [1]; 0% with TYRO3; 0% in the experiment on ULK1; 7% with ULK2; 0% with ULK3; 99.1% with VEGFR2. Further, the “%Inh” value in the experiment on VPS34 was 16%; with VRK2, 0%; with WEE1 it was 0%; with WEE2 it was 5%; in the experiment with WNK1, 62%; in the experiment with WNK2, 0%. The “%Inh” value in the experiment with WNK3 is 0%; with WNK4, 3%; in the experiment with YANK1, 1%; in the experiment on YANK2, 11%; with YANK3, 9%; in the experiment with YES, 0%. The results for the “%Inh” value in the experiment with YSK1 and in the experiment with YSK4 were 8% and 34%, respectively.
`NC(=O)c1ccc(-c2cc3ncnc(SCC(=O)O)c3s2)cc1`: the “%Inh” value in [1] turned out to be 42%; in the experiment with TYRO3 it was 0%; in the experiment with ULK1, 0%; with ULK2 it was 0%; in the experiment with ULK3, 11%; in the experiment on VEGFR2, 0%. The “%Inh” value in the experiment on VPS34, in the experiment on VRK2, with WEE1, in the experiment with WEE2, with WNK1 and with WNK2 was 0% throughout. The “%Inh” value in the experiment on WNK3, with WNK4, with YANK1, with YANK2, in the experiment with YANK3 and in the experiment with YES was 0% throughout. Further, the figures for the “%Inh” value in the experiment on YSK1 and in the experiment on YSK4 were 0% and 63%, respectively.
As to `Cn1ccc2ncnc(Oc3ccc(NC(=O)Nc4ccnc(C(F)(F)F)c4)c(Cl)c3)c21`, the “%Inh” value is on record as 0% in [1]; 0% with TYRO3; 0% in the experiment on ULK1; 0% in the experiment with ULK2; 0% in the experiment with ULK3; 98.5% in the experiment with VEGFR2. Further, the “%Inh” value was 0% with VPS34; 0% in the experiment with VRK2; 0% in the experiment with WEE1; 30% with WEE2; 0% with WNK1; 0% with WNK2. For the same molecule, the “%Inh” value in the experiment on WNK3, in the experiment with WNK4, in the experiment with YANK1, with YANK2, with YANK3 and in the experiment with YES was 0% each time. Moreover, the “%Inh” value is reported as 0% in the experiment on YSK1 and 14% with YSK4.
On to `CCOC(=O)N1CCC(n2cnc(-c3ccc(F)cc3)c2-c2ccnc(N)n2)CC1` [SB-219952], for which the “%Inh” value turned out to be 67% in experiment [1]; 20% in the experiment with TYRO3; 4% in the experiment with ULK1; 26% in the experiment with ULK2; 8% with ULK3; 3% with VEGFR2. For the same molecule, the “%Inh” value with VPS34 stood at 35%; in the experiment on VRK2 it was 27%; with WEE1, 0%; in the experiment with WEE2 it was 0%; in the experiment with WNK1 it was 28%; in the experiment with WNK2, 72%. Besides, the “%Inh” value stood at 45% in the experiment with WNK3; 0% in the experiment with WNK4; 15% in the experiment with YANK1; 15% in the experiment on YANK2; 0% with YANK3; 10% in the experiment with YES. Besides, the “%Inh” value was found to be 0% in the experiment with YSK1 and 9% with YSK4.
On to `O=C1NCCc2[nH]c(-c3ccncc3)cc21`, for which the “%Inh” value in [1] came to 41%; in the experiment with TYRO3, 0%; in the experiment with ULK1, 25%; with ULK2, 32%; with ULK3 it was 18%; in the experiment on VEGFR2, 25%. The “%Inh” value in the experiment on VPS34 was 25%; in the experiment with VRK2 it was 19%; with WEE1, 13%; with WEE2, 0%; with WNK1, 0%; in the experiment with WNK2, 26%. For the same molecule, the “%Inh” value in the experiment on WNK3 was found to be 0%; with WNK4 it was 22%; in the experiment on YANK1, 0%; with YANK2, 0%; in the experiment on YANK3, 6%; with YES, 0%. Moreover, the “%Inh” value in the experiment on YSK1 came to 0%; in the experiment on YSK4, 99.4%.
On to `c1ccc(Oc2ccc(Nc3ccnc4ccc(-c5ccccn5)cc34)cc2)cc1` [GW407034], for which the “%Inh” value in [1] amounted to 15%; in the experiment on TYRO3 it was 0%; in the experiment on ULK1 it was 49%; in the experiment with ULK2 it was 0%; in the experiment on ULK3 it was 5%; with VEGFR2, 0%. Further, the “%Inh” value was determined as 0% with VPS34; 0% with VRK2; 15% in the experiment with WEE1; 0% in the experiment with WEE2; 20% with WNK1; 25% with WNK2. Further, the “%Inh” value in the experiment on WNK3 is 20%; with WNK4, 51%; in the experiment on YANK1, 12%; in the experiment with YANK2 it was 0%; with YANK3, 30%; in the experiment on YES, 55%. Besides, the entries for the “%Inh” value in the experiment on YSK1 and in the experiment on YSK4 were 0% and 7%, respectively.
Regarding `O=c1[nH]cc(-c2ccc(O)cc2)c2sc(-c3ccncc3)cc12` [GSK1033723], the “%Inh” value in [1] came out at 16%; in the experiment with TYRO3, 8%; in the experiment with ULK1, 8%; with ULK2 it was 2%; in the experiment with ULK3, 6%; in the experiment on VEGFR2 it was 0%. In addition, the “%Inh” value in the experiment on VPS34 worked out at 0%; in the experiment with VRK2, 0%; in the experiment with WEE1 it was 3%; in the experiment with WEE2, 0%; with WNK1, 1%; in the experiment on WNK2 it was 26%. The “%Inh” value was 18% in the experiment with WNK3; 10% in the experiment with WNK4; 10% with YANK1; 0% in the experiment with YANK2; 14% in the experiment on YANK3; 5% with YES. Also, the “%Inh” value with YSK1 is given as 0%; with YSK4 it was 98.8%.
Take `Cc1ccn2nc(-c3ccc(F)cc3)c(-c3ccncc3)c2c1.Cl` [GW457859]: the “%Inh” value in experiment [1] turned out to be 25%; with TYRO3, 0%; in the experiment with ULK1, 0%; in the experiment on ULK2 it was 0%; with ULK3, 0%; in the experiment with VEGFR2 it was 19%. The “%Inh” value in the experiment on VPS34 was found to be 51%; in the experiment with VRK2, 0%; in the experiment with WEE1 it was 7%; with WEE2, 0%; in the experiment with WNK1 it was 0%; with WNK2, 5%. The “%Inh” value in the experiment with WNK3 is 30%; in the experiment on WNK4, 55%; in the experiment with YANK1, 91.9%; in the experiment with YANK2 it was 13%; with YANK3 it was 0%; in the experiment with YES, 5%. The entries for the “%Inh” value with YSK1 and in the experiment with YSK4 were 15% and 0%, respectively.
Regarding `C[C@@H](Oc1cc(-n2cnc3ccc(-c4ccncc4)cc32)sc1C(N)=O)c1ccccc1Cl` [GSK483724], the “%Inh” value in experiment [1] was determined as 42%; in the experiment with TYRO3 it was 0%; in the experiment with ULK1 it was 6%; in the experiment on ULK2, 0%; with ULK3, 7%; in the experiment with VEGFR2, 8%. Moreover, the “%Inh” value in the experiment on VPS34 was found to be 96.4%; in the experiment on VRK2 it was 0%; in the experiment on WEE1, 46%; with WEE2, 1%; in the experiment with WNK1, 46%; with WNK2, 63%. For the same molecule, the “%Inh” value in the experiment on WNK3 was 79%; in the experiment on WNK4, 51%; in the experiment on YANK1 it was 18%; with YANK2, 1%; with YANK3, 28%; in the experiment on YES it was 16%. Also, the results for the “%Inh” value in the experiment with YSK1 and with YSK4 were 2% and 68%, respectively.
As to `Cc1nnc(-c2ccc3occ(-c4ccc(S(C)=O)cc4)c3n2)o1` (stereo not shown), the “%Inh” value (in experiment [1]; in the experiment with TYRO3; with ULK1; in the experiment on ULK2; in the experiment on ULK3; in the experiment on VEGFR2) was 0% throughout. Further, the “%Inh” value in the experiment on VPS34 was 17%; in the experiment on VRK2 it was 0%; in the experiment with WEE1, 0%; with WEE2, 21%; in the experiment with WNK1 it was 0%; in the experiment with WNK2 it was 0%. For the same molecule, the “%Inh” value in the experiment on WNK3 is 0%; in the experiment with WNK4 it was 0%; in the experiment with YANK1 it was 0%; with YANK2, 0%; in the experiment on YANK3, 16%; with YES, 0%. The results for the “%Inh” value in the experiment on YSK1 and in the experiment with YSK4 were 7% and 0%, respectively.
